High-throughput results as filed in PubChem.
The sample as a whole holds a higher share of hits than the screen did.
IDE exosite FP – exo-site inhibitors of human IDE, primary screen, biochemical, fluorescence anisotropy, probe displacement. purified IDE, FL-6b probe fluorescence polarization; stronger effect = lower value. z-score at 20 µM. 17,000 tested, 6.3% active;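 active = z-score of -3 or lower, meaning strong loss of probe binding signal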;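 also: His-tagged human IDE residues 42-1019 made in E. coli with 30 nM FL-6b probe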
* marks the source's active call; other numbers are inactive results; ! = repeats disagree.

SMILES | IDE exosite FP
OC[C@H]1[C@@H](c2ccc(-c3ccccc3)cc2)[C@@H]2CN(CCC(F)(F)F)CCCCN12 | -0.541
COc1ccc2c3c(n(C)c2c1)[C@@H](CO)N(C(=O)C1CCOCC1)CC31CN(C)C1 | -0.841
COCC(=O)N1CCCCN2[C@H](CO)[C@H](c3ccc(-c4ccc(C)cc4)cc3)[C@H]2C1 | 0.0987
COc1ccccc1NC(=O)N1CC(=O)N2[C@H](CO)[C@H](c3ccc(C#CC4CC4)cc3)[C@@H]2C1 | -0.842
Cn1cnc(S(=O)(=O)N2CCCCN3[C@H](CO)[C@H](c4ccc(-c5ccc(F)cc5)cc4)[C@@H]3C2)c1 | 3.94
COc1ccccc1CNC(=O)C[C@@H]1C[C@@H]2c3cc(NC(=O)C4CCC4)ccc3O[C@@H]2[C@H](CO)O1 | 0.331
O=C(Nc1ccccc1F)N1[C@@H]2CNC[C@H]1C2c1ccc(-c2ccccc2)cc1 (stereo partly specified) | 2.99
O=C(Nc1cccc(F)c1)N1[C@@H]2CNC[C@H]1C2c1ccc(-c2cncnc2)cc1 (stereo partly specified) | -2.72
COc1ccc(NC(=O)N2[C@@H]3CNC[C@H]2C3c2ccc(-c3ccc(C)cc3)cc2)cc1 (stereo partly specified) | 5.06
O=C(Cc1cccnc1)N1CC(=O)N2[C@H](C1)[C@H](c1ccc(-c3cccc(F)c3)cc1)[C@@H]2CO | -1.88
CCC(=O)N1CC2(CCN(C(=O)Nc3ccccc3F)CC2)c2c([nH]c3cc(OC)ccc23)[C@@H]1CO | -0.624
O=C1CN(S(=O)(=O)c2ccccc2)C[C@@H]2[C@H](c3ccc(C#CCc4ccccc4)cc3)[C@@H](CO)N12 | 1.68
O=C(Nc1cc(F)ccc1F)N1CC(=O)N2[C@H](C1)[C@@H](c1ccc(-c3ccccc3)cc1)[C@@H]2CO | -2.71
N#C[C@@H]1[C@@H](c2ccccc2C2=CCCCC2)[C@@H](CO)N1S(=O)(=O)c1ccccc1 | -0.535
CC(=O)NC[C@@H]1[C@@H](c2ccc(-c3cccnc3)cc2)[C@@H](CO)N1C(=O)CC1CC1 | -0.397
O=C(Nc1ccccc1F)N1CC(=O)N2[C@@H](CO)[C@@H](c3ccc(-c4ccc(F)cc4)cc3)[C@@H]2C1 | 2.46
COc1ccccc1-c1ccc([C@H]2[C@@H](CO)N3CCCCN(Cc4ccncc4)C[C@@H]23)cc1 | -4.59*
COCC(=O)N1[C@H](CO)[C@H](c2ccccc2C2=CCCC2)[C@@H]1C#N | 0.805
CC(C)C#Cc1ccc([C@@H]2[C@H]3CN(C(=O)Cc4ccccc4)CC(=O)N3[C@H]2CO)cc1 | 0.528
Cc1cccc(-c2ccc([C@H]3[C@@H](CO)N4C(=O)CN(C(=O)c5ccccc5)C[C@@H]34)cc2)c1 | -2.52
COc1ccc2c3c(n(C)c2c1)[C@H](CO)N(C(C)=O)CC31CCN(C(=O)c2cnccn2)CC1 | -1.57
Cc1ccccc1-c1ccc([C@@H]2[C@@H](CO)N3C(=O)CN(C(=O)Nc4cccc(F)c4)C[C@H]23)cc1 | -2.07
O=C(CN1CCOCC1)N1CC(=O)N2[C@@H](CO)[C@H](c3ccc(/C=C/c4ccccc4)cc3)[C@@H]2C1 | -8.18*
CC(C)(C)S(=O)N1Cc2cc(C(=O)NCCCN3CCOCC3)nc(-c3cccc(-c4cccc(F)c4)c3)c2[C@H]1CCO (stereo partly specified) | -0.524
COc1ccccc1-c1ccc([C@H]2[C@@H](CO)N3CCCCN(C(=O)CN4CCOCC4)C[C@@H]23)cc1 | 0.407
SMILES | IDE exosite FP
O=C(Nc1ccccc1)N1CCCCN2[C@H](C1)[C@H](c1ccc(C#Cc3ccccc3)cc1)[C@@H]2CO | -0.692
COCCNC(=O)C[C@@H]1CC[C@@H]2[C@H](COc3ccc(NS(=O)(=O)c4ccc(Cl)cc4)cc3C(=O)N2C)O1 | -1.51
O=C(c1cccc(F)c1)N1CC(=O)N2[C@H](C1)[C@@H](c1ccc(-c3ccccc3F)cc1)[C@@H]2CO | -3.92*
COCC(=O)Nc1ccc2c(c1)C(=O)N(C)[C@@H]1CC[C@H](CC(=O)NCCCN(C)C)O[C@H]1CO2 | -3.32*
O=C(Nc1ccc2c(c1)OCO2)N1[C@@H]2CNC[C@H]1C2c1ccc(-c2ccncc2)cc1 (stereo partly specified) | -3.2*!
O=C(C1CCC1)N1CC(=O)N2[C@@H](CO)[C@H](c3ccc(C#Cc4cccc(F)c4)cc3)[C@@H]2C1 | -3.37*
COc1ccccc1-c1ccc([C@H]2[C@H](CO)N3CCCCN(S(=O)(=O)c4cn(C)cn4)C[C@@H]23)cc1 | 0.665
COc1ccc(C#Cc2ccc([C@H]3[C@@H](CO)N4CCCCN(C(=O)c5ccncc5)C[C@H]34)cc2)cc1 | 3.43
COCC(=O)N1CCC2(CC1)CN(Cc1cc(F)ccc1F)[C@H](CO)c1c2c2ccc(OC)cc2n1C | -4.02*
COCC(=O)N1[C@@H](C#N)[C@@H](c2ccc(C#Cc3ccccc3F)cc2)[C@@H]1CO | 0.638
C[C@@H]1CCCCO[C@@H](CN(C)S(=O)(=O)c2cn(C)cn2)[C@H](C)CN([C@@H](C)CO)C(=O)c2cc(N(C)C)ccc2O1 | 1.09
